Publication PMC7862700, “An all-to-all approach to the identification of sequence-specific readers for epigenetic DNA modifications on cytosine”

What was measured:
Assay in all cases: DAPPL (digital affinity profiling via proximity ligation, sequencing); 10 mM Tris-HCl pH 7.5, 50 mM NaCl, 1 mM DTT, 4% glycerol, room temperature, 30 min; GST-TFs on glutathione beads, 16-mer random dsDNA library, 0.1% formaldehyde crosslink after washing; high values mean tight binding
FLI1 = target: T1, FLI1 (Homo sapiens, UniProt Q01543 1-452); details: protein: recombinant; tags: N-terminal GST; dsDNA, one strand shown
T1 sequence: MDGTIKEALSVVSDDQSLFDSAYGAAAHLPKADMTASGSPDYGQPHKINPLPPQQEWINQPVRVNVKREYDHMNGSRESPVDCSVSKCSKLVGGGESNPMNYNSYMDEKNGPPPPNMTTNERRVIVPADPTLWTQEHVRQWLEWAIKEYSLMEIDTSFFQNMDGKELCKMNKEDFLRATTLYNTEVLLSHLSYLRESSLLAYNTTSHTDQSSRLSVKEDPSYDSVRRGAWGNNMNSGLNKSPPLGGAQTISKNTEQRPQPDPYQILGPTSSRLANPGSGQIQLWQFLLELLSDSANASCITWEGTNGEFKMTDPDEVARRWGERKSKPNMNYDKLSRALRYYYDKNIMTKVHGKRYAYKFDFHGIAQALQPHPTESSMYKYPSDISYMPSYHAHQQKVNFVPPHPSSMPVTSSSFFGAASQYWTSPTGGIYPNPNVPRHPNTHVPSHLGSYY
Outline: (§1)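 A tag-only sample was pooled with DNA-barcoded human transcription factors that had been expressed in yeast as GST fusions and captured on glutathione beads. The pools were incubated for 30 min at room temperature with 200 nmole of a random double-stranded 16-mer DNA library in Tris/NaCl/DTT/glycerol buffer, then washed, crosslinked with 0.1% formaldehyde, proximity-ligated (BsaI/T4 ligase, 1 h, 37 °C), PCR-amplified and sequenced on an Illumina NextSeq500. Binding signal is each hexamer's read frequency for a factor divided by its frequency for the tag-only sample.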

ELK1 = target: T2, ELK1 (Homo sapiens, UniProt P19419 1-428); details: protein: recombinant; tags: N-terminal GST; dsDNA, one strand shown
T2 sequence: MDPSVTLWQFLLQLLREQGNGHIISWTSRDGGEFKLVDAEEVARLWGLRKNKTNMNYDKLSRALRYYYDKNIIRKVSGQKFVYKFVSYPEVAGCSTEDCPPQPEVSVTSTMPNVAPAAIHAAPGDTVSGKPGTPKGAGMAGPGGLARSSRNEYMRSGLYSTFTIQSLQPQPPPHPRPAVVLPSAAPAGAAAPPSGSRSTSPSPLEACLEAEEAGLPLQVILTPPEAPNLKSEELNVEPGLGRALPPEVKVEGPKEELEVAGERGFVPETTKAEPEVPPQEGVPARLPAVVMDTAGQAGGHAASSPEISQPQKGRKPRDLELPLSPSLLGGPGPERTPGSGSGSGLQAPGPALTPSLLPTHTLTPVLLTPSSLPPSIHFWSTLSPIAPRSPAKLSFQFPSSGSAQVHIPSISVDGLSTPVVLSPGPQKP
Outline: as §1

GABPA = target: T3, GABPA (Homo sapiens, UniProt Q06546 1-454); details: protein: recombinant; tags: N-terminal GST; dsDNA, one strand shown
T3 sequence: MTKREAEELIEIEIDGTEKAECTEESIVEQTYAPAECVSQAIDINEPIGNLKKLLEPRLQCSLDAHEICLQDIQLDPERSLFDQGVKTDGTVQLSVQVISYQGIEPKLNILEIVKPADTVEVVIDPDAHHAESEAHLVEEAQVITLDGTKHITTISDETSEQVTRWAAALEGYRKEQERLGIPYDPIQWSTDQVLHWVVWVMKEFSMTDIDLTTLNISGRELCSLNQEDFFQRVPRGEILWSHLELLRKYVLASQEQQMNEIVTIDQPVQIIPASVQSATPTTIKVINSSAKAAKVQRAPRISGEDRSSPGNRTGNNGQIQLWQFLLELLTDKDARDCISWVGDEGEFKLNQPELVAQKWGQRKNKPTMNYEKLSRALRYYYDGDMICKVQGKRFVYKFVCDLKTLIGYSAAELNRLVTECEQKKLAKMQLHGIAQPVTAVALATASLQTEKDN
Outline: as §1

ERG = target: T4, ERG (Homo sapiens, UniProt P11308 1-479); details: protein: recombinant; tags: N-terminal GST; dsDNA, one strand shown
T4 sequence: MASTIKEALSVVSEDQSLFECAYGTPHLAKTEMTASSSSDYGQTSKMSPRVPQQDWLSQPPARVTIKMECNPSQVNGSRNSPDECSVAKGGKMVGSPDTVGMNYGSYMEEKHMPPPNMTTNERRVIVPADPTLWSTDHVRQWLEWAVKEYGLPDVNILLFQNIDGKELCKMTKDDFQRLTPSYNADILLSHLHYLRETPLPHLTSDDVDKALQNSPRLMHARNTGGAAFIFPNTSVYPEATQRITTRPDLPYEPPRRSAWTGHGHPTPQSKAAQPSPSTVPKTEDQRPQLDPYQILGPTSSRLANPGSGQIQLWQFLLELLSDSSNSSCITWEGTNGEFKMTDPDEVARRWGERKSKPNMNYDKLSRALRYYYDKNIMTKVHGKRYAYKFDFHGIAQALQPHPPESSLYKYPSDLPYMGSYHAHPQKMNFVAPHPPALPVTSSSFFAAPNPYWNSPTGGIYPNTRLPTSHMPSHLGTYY
Outline: as §1

ELF1 = ELF1 (Homo sapiens, UniProt P32519 1-619); details: protein: recombinant; tags: N-terminal GST; dsDNA, one strand shown
Outline: as §1

EHF = target: T5, EHF (Homo sapiens, UniProt Q9NZC4 1-300); details: protein: recombinant; tags: N-terminal GST; dsDNA, one strand shown
T5 sequence: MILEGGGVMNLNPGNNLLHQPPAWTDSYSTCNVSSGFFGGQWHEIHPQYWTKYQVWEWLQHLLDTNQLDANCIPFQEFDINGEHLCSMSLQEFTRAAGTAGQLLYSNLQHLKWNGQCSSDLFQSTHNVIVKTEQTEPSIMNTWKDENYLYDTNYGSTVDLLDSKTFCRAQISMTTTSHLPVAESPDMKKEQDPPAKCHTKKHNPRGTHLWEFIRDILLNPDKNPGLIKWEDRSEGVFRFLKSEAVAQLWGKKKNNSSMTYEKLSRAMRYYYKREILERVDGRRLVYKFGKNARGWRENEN
Outline: as §1

SPI1 = SPI1 (Homo sapiens, UniProt P17947 1-270); details: protein: recombinant; tags: N-terminal GST; dsDNA, one strand shown
Outline: as §1

SPIB = SPIB (Homo sapiens, UniProt Q01892 1-262); details: protein: recombinant; tags: N-terminal GST; dsDNA, one strand shown
Outline: as §1

ELK3 = target: T6, ELK3 (Homo sapiens, UniProt P41970 1-407); details: protein: recombinant; tags: N-terminal GST; dsDNA, one strand shown
T6 sequence: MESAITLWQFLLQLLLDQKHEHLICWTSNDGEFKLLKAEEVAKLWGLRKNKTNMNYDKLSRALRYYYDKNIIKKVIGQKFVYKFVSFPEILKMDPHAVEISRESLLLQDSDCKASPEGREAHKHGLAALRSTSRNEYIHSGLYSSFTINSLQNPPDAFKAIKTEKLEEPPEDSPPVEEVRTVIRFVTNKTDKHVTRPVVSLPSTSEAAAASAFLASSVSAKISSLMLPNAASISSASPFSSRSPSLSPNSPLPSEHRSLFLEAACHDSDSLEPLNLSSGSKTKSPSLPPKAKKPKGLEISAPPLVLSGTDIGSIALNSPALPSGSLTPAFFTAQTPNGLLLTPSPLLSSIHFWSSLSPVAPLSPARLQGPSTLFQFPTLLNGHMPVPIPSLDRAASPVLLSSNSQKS
Outline: as §1

FEV = target: T7, FEV (Homo sapiens, UniProt Q99581 1-238); details: protein: recombinant; tags: N-terminal GST; dsDNA, one strand shown
T7 sequence: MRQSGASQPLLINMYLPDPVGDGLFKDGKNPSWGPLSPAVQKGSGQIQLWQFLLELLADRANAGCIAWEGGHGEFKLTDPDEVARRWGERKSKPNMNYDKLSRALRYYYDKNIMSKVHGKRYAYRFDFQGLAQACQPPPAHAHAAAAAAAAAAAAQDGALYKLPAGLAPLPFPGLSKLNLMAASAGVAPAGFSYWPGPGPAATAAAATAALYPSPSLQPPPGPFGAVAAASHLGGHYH
Outline: as §1

ETV5 = ETV5 (Homo sapiens, UniProt P41161 1-510); details: protein: recombinant; tags: N-terminal GST; dsDNA, one strand shown
Outline: as §1

HSF1 = HSF1 (Homo sapiens, UniProt Q00613 1-529); details: protein: recombinant; tags: N-terminal GST; chain copies: 3; dsDNA, one strand shown
Outline: as §1

SPIC = target: T8, SPIC (Homo sapiens, UniProt Q8N5J4 1-248); details: protein: recombinant; tags: N-terminal GST; dsDNA, one strand shown
T8 sequence: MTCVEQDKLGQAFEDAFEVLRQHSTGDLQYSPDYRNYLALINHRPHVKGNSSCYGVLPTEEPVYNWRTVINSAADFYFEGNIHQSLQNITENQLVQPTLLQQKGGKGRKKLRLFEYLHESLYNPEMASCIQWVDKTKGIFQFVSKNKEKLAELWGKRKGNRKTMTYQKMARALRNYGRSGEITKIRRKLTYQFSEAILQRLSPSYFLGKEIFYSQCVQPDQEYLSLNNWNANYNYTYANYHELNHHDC
Outline: as §1

ELF4 = ELF4 (Homo sapiens, UniProt Q99607 1-663); details: protein: recombinant; tags: N-terminal GST; dsDNA, one strand shown
Outline: as §1

ELK4 = target: T9, ELK4 (Homo sapiens, UniProt P28324-2 1-405); details: protein: recombinant; tags: N-terminal GST; dsDNA, one strand shown
T9 sequence: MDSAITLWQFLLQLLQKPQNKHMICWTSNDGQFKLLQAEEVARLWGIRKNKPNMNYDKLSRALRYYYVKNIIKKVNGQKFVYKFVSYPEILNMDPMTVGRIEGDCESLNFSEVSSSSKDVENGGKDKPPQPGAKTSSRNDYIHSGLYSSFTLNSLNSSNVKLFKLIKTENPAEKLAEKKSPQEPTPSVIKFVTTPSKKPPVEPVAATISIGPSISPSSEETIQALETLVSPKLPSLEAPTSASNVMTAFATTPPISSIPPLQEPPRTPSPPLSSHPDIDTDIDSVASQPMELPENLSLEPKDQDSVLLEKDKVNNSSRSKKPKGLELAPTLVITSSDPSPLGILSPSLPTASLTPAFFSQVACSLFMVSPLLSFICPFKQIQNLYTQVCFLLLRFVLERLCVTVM
Outline: as §1

ETV2 = target: T10, ETV2 (Homo sapiens, UniProt O00321 1-342); details: protein: recombinant; tags: N-terminal GST; dsDNA, one strand shown
T10 sequence: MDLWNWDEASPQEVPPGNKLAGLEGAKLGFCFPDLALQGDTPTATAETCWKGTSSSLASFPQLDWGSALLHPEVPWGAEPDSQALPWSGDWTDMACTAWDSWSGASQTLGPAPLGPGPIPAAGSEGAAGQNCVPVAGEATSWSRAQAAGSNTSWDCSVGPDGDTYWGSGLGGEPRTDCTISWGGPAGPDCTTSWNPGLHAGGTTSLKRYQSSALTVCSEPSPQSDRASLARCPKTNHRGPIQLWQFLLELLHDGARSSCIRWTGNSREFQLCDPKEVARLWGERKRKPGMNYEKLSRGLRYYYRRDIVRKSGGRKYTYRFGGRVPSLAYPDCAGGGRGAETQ
Outline: as §1

ELF3 = target: T11, ELF3 (Homo sapiens, UniProt P78545 1-371); details: protein: recombinant; tags: N-terminal GST; dsDNA, one strand shown
T11 sequence: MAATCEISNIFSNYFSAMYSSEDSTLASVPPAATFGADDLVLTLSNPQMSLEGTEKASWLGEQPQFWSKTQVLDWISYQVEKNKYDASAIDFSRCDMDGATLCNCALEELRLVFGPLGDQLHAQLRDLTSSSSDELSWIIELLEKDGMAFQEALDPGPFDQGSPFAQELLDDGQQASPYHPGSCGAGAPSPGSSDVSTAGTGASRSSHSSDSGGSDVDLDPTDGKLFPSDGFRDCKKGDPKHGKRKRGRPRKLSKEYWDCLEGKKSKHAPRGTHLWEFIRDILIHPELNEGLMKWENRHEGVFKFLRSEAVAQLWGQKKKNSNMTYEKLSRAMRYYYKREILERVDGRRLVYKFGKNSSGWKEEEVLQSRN
Outline: as §1

CRX = CRX (Homo sapiens, UniProt O43186 1-299); details: protein: recombinant; tags: N-terminal GST; dsDNA, one strand shown
Outline: as §1

ETV1 = ETV1 (Homo sapiens, UniProt P50549 1-477); details: protein: recombinant; tags: N-terminal GST; dsDNA, one strand shown
Outline: as §1

ETV1, sequence (P50549 whole entry): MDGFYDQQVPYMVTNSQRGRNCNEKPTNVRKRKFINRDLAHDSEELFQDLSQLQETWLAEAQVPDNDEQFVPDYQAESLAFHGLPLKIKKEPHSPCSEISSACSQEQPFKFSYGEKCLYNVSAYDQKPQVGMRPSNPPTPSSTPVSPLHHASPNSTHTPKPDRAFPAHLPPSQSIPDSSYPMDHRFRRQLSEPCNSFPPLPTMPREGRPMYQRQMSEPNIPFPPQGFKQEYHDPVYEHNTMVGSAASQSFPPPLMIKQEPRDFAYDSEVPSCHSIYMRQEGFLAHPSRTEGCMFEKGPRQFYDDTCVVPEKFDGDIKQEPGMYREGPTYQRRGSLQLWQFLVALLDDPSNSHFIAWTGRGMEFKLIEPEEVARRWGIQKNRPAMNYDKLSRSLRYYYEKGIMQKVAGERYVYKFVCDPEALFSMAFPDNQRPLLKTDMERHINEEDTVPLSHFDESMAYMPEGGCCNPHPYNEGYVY
ELF4, sequence (Q99607 whole entry): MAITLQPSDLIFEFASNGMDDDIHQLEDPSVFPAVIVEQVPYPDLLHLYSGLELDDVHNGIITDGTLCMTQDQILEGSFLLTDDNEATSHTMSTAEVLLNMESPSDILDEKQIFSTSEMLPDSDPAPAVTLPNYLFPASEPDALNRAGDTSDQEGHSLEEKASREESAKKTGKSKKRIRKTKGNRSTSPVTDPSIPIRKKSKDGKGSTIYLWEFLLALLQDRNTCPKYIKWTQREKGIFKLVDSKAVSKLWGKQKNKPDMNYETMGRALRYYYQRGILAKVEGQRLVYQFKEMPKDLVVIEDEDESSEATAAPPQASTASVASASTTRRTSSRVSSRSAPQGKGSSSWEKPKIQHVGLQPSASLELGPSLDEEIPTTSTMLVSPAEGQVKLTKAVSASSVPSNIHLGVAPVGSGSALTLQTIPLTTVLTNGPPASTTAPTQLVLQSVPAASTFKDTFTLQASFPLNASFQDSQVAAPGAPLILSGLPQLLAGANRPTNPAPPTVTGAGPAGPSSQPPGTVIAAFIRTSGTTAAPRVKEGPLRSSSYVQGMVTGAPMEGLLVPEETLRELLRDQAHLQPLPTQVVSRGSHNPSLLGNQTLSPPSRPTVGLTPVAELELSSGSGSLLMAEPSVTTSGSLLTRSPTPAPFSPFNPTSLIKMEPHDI
SPIB, sequence (Q01892 whole entry): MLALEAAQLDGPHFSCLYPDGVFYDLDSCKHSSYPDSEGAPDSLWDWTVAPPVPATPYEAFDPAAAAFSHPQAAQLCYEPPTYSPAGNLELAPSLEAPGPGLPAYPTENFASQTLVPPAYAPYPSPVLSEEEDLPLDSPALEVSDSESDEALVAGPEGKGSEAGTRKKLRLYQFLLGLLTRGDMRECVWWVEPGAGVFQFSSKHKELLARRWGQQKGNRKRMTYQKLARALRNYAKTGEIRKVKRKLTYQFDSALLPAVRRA
HSF1, sequence (Q00613 whole entry): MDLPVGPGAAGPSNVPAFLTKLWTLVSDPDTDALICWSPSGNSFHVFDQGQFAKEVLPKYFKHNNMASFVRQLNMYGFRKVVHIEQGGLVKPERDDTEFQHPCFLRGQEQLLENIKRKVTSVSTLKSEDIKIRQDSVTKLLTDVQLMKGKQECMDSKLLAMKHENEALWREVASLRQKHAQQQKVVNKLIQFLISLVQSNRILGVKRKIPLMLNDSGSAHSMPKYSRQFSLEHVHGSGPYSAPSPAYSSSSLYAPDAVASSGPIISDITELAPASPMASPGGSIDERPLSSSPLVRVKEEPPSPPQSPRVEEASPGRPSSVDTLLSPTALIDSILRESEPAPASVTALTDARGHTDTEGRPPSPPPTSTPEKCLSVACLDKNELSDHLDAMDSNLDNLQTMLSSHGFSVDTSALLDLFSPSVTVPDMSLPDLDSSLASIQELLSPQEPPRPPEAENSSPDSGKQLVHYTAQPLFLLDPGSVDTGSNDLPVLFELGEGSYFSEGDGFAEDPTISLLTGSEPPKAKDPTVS
ETV5, sequence (P41161 whole entry): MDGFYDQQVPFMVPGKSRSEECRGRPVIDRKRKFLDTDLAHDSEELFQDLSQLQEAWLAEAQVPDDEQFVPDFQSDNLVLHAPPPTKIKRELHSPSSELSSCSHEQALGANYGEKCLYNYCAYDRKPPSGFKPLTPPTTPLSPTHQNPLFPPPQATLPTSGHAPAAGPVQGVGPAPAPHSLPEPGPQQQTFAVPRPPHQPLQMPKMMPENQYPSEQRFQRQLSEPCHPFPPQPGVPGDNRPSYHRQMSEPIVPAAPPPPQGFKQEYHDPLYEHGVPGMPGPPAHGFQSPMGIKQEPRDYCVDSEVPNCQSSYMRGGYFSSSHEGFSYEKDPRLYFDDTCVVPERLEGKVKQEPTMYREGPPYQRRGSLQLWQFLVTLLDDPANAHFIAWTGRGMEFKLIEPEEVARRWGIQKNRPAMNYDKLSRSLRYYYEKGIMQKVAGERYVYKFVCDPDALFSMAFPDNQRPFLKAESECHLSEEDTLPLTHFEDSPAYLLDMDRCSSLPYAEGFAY
CRX, sequence (O43186 whole entry): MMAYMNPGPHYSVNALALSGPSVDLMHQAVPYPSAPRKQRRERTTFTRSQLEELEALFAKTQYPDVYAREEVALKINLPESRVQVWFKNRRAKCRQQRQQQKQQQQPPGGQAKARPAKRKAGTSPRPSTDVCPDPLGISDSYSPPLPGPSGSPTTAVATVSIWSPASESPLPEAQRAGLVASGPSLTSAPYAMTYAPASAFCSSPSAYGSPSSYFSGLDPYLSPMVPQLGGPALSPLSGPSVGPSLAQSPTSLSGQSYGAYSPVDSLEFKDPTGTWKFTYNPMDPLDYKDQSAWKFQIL
ELF1, sequence (P32519 whole entry): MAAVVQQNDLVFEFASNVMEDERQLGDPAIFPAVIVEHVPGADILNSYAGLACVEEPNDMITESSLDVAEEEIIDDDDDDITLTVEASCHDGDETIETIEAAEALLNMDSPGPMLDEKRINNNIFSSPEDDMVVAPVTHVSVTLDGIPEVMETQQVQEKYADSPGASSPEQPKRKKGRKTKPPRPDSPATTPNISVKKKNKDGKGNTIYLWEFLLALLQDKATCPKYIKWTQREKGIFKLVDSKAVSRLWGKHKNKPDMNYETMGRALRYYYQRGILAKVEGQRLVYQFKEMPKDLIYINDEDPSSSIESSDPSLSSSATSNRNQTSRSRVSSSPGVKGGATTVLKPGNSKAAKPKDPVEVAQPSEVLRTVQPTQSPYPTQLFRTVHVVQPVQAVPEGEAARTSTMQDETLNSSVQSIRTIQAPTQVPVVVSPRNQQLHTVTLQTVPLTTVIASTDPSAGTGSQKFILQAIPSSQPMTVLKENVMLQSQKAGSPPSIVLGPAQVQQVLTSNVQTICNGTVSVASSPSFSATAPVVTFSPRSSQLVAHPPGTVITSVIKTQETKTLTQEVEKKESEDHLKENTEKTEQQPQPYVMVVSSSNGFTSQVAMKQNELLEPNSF

CCCGCT
binding signal (FLI1): 1.38 fold enrichment (6-mer frequency, TF over GST control)
binding signal (ELK1): 1.31 fold enrichment (6-mer frequency, TF over GST control)
binding signal (GABPA): 1.34 fold enrichment (6-mer frequency, TF over GST control)
binding signal (ERG): 1.3 fold enrichment (6-mer frequency, TF over GST control)
binding signal (ELF1): 1.44 fold enrichment (6-mer frequency, TF over GST control)
binding signal (EHF): 1.48 fold enrichment (6-mer frequency, TF over GST control)
binding signal (SPI1): 1.37 fold enrichment (6-mer frequency, TF over GST control)
binding signal (SPIB): 1.35 fold enrichment (6-mer frequency, TF over GST control)
binding signal (ELK3): 1.35 fold enrichment (6-mer frequency, TF over GST control)
binding signal (FEV): 1.35 fold enrichment (6-mer frequency, TF over GST control)
binding signal (ETV5): 1.32 fold enrichment (6-mer frequency, TF over GST control)
binding signal (HSF1): 1.26 fold enrichment (6-mer frequency, TF over GST control)
binding signal (SPIC): 1.25 fold enrichment (6-mer frequency, TF over GST control)
binding signal (ELF4): 1.49 fold enrichment (6-mer frequency, TF over GST control)
binding signal (ELK4): 1.62 fold enrichment (6-mer frequency, TF over GST control)
binding signal (ETV2): 1.16 fold enrichment (6-mer frequency, TF over GST control)
binding signal (ELF3): 1.32 fold enrichment (6-mer frequency, TF over GST control)
binding signal (CRX): 1.25 fold enrichment (6-mer frequency, TF over GST control)
binding signal (ETV1): 1.44 fold enrichment (6-mer frequency, TF over GST control)
